Laboratory results from PubChem BioAssay AID651710 (Broad Institute, 2012).
About 1,600 (0.44%) of roughly 360,000 compounds were called active. The sample holds actives, similar compounds and a random draw of the others, so the mix is not that of the screen.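 How the source made its calls: active means every replicate showing at least 50% inhibition; inconclusive means mean inhibition at least 50% but not in every replicate; inactive means the rest.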

The molecules below were run against DNA repair protein RAD52 homolog (Homo sapiens) (UniProt P43351) (assay: RAD52 DNA annealing inhibitors, primary screen, biochemical, FRET, single point, set 2 (AID 651710)). Conditions: recombinant RAD52 DNA annealing, FRET fluorescence; at 18.7 µM; active compounds read high.
DNA repair protein RAD52 homolog (Homo sapiens), sequence (P43351 whole entry, looked up): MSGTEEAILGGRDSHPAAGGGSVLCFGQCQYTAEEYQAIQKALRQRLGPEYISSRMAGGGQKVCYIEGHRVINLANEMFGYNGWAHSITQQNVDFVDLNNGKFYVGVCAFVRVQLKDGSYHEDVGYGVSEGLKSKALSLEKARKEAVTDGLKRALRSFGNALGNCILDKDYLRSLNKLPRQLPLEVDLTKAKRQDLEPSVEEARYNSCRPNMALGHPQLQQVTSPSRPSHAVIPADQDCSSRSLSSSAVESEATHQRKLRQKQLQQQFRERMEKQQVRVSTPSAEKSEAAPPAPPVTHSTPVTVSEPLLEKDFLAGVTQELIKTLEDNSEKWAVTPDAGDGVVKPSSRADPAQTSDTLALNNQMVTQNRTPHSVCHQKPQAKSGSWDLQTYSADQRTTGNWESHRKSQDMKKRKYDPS
`O=C(/C=C/c1cn(-c2ccccc2)nc1-c1ccc2c(c1)OCCO2)NCCCN1CCOCC1` was tested, and the inhibition was 50.5% (active). For `Cc1ccc2c(c1)C1CN(C)CCC1N2S(=O)(=O)c1cccc(F)c1` (stereo not drawn), the inhibition was -19.1% (inactive). With `COc1cccc(S(=O)(=O)Nc2ccc3c(c2)[C@@H]2C[C@@H](CC(=O)NCc4ccc(Cl)cc4)O[C@H](CO)[C@@H]2O3)c1` the inhibition was 10.3% (inactive). In the case of `N#Cc1ccc(-c2ccc(C3[C@H]4CNC[C@@H]3N4S(=O)(=O)c3ccccc3F)cc2)cc1` (stereo partly drawn), the inhibition is reported as 28.8% (inactive). With `CCCC(=O)Nc1ccc2c(c1)C(=O)N(C)C[C@H](OC)[C@@H](C)CN[C@H](C)CO2` the inhibition was -5.47% (inactive). For `C[C@H](CO)N1C[C@H](C)[C@H](CN(C)Cc2ccc(-c3ccccc3)cc2)Oc2ccc(NC(=O)Nc3ccc(F)cc3)cc2CC1=O`, the inhibition was -6.38% (inactive). In the case of `CC(=O)c1cccc(-c2cnc3c(NC=O)cc(-c4ccc(N5CCN(C)CC5)cc4)cn23)c1`, the inhibition is reported as 73.8% (active). In the case of `C#Cc1cc(N2CCN(C(=O)c3ccoc3)CC2)n2nc(-c3cccc(Cl)c3)cc2n1`, the inhibition is reported as 10.8% (inactive). `COc1cccc(NC(=O)Nc2ccc3c(c2)OC[C@@H](C)NC[C@@H](C)[C@H](OC)CN(C)C3=O)c1` was tested, and the inhibition was 84.4% (active). In the case of `O=C(C[C@H]1C=C[C@@H](NC(=O)C2CC2)[C@H](CO)O1)NCC1CC1`, the inhibition is reported as 2.9% (inactive). With `O=C(C[C@H]1CC[C@H]2[C@@H](COC[C@H](O)CN2Cc2nccs2)O1)NCc1ccc(Oc2ccccc2)cc1` the inhibition was 9.32% (inactive). For `Nc1c(C(=O)OCC(=O)Nc2ccc(OC(F)F)cc2)[nH]c(=O)[nH]c1=O`, the inhibition was -4.75% (inactive). `COc1ccccc1CNC(=O)Cn1cc2c(n1)CCCC2` was tested, and the inhibition was -14% (inactive). In the case of `Oc1ccc(N=Cc2sc3ccccc3c2Cl)cc1`, the inhibition is reported as 55.8% (active). For `COc1ccc(NC(=S)SC)cc1OC`, the inhibition was -5.52% (inactive). For `C[C@@H]1CN([C@H](C)CO)C(=O)c2cccc(NC(=O)Nc3ccc4c(c3)OCO4)c2O[C@H]1CN(C)S(=O)(=O)c1ccc(Cl)cc1`, the inhibition was -13.7% (inactive). With `C[C@H](CO)N1C[C@H](C)[C@H](CN(C)C(=O)Nc2ccc(C(F)(F)F)cc2)Oc2ccc(NS(C)(=O)=O)cc2CC1=O` the inhibition was -1.01% (inactive). In the case of `Cn1c(=O)n(C)c2cc(C(=O)Nc3ccc(Br)cc3)ccc21`, the inhibition is reported as -11.5% (inactive).
